Shown are actives, neighbours in structure and some others; about 19% of the full set was active somewhere.
KB-3-1 tox: kills parental KB-3-1 adenocarcinoma cells | Potency, µM (titrated, usually from 46.1 µM), usual class: cytotoxic | 1.4% of 400,000 active | KB-3-1 viability, CellTiter-Glo ATP luminescence, 72 h; note: nearly all actives have a fitted effect of over 60% in size
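Using CellTiter-Glo luminescence, growth of non-resistant KB-3-1 adenocarcinoma cells is assessed 72 h after pin-tool compound addition at 37 °C. Normalized responses across the concentration series yield fitted curves.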
HT1080-NT tox: kills 2HG-producing HT-1080-NT fibrosarcoma cells. HT-1080-NT fibrosarcoma viability, CellTiter-Glo ATP luminescence, 48 h. Potency, µM (series often up to 46.1 µM), most hits filed as cytotoxic. 1.6% of 360,000 active;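 note: NT is the 2HG producing partner of a matched IDH1 knockdown line; nearly all actives have a fitted effect of over 55% in size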
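Read-out is CellTiter-Glo luminescence after 10 minutes at room temperature, following 48 hours' compound treatment of HT-1080-NT cells (750 cells/well, RPMI, 5% FBS, 37 degrees C).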
DT40 TDP1 CPT: growth inhibition of DT40 Tdp1-/-;hTDP1 cells with camptothecin (screen for TDP1 inhibitors); chicken DT40 Tdp1-/-;hTDP1 cells + 20 nM CPT, ATP luminescence, 48 h; 12% of 420,000 active; Potency, µM (doses to about 46.2 µM), usual class: inhibitors; note: nearly all actives have a fitted effect of over 55% in size
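Cell growth measured by CellTiter-Glo luminescence after a minimum 48 h, 37 C compound exposure with 20 nM CPT in Tdp1-knockout DT40 cells stably expressing hTDP1, seeded 400/well; qHTS titration format.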
HT1080 IDH1KD tx: kills HT-1080 cells with IDH1 knockdown; HT-1080 IDH1 knockdown viability, ATP luminescence, 48 h; Potency, µM (top dose mostly 46.1 µM), usual class: cytotoxic; 2% of 360,000 active
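Using the IDH1-knockdown HT-1080 line run in the same batch and compound series as the NT line, viability after 48 h at 37 °C was determined by CellTiter-Glo luminescence and expressed as % activity.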
KB-V1 MDR tox: KB-V1 MDR subline cytotoxicity; KB-V1 MDR cells viability, CellTiter-Glo, 72 h; Potency, µM (highest dose often 46.1 µM), usual class: cytotoxic; 3.4% of 400,000 active; note: nearly all actives have a fitted effect of over 60% in size
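qHTS viability screen in drug-selected KB-V1 MDR cells: 72 h compound treatment at 37 degrees C, ATP luminescence end point.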
DT40 TDP1 no CPT: qHTS for Inhibitors of human tyrosyl-DNA phosphodiesterase 1 (TDP1): qHTS in cells in absence of CPT. 15% of 420,000 active. DT40 Tdp1-/- hTDP1 cells, no CPT, ATP luminescence, 48 h. Potency, µM (titrated, usually from 46.2 µM), usual class: inhibitors; note: nearly all actives have a fitted effect of over 55% in size
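DT40 Tdp1-/-;hTDP1 cells, no CPT (DMSO vehicle only), 400 cells/well; compounds pin-transferred; ≥48 hr, 37 °C; CellTiter-Glo 30 min RT dark, luminescence read.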
Each line names hits and unclear results; the compound was inactive in the other large screens. Calls come from the whole dose curve; as a rule, active = well fitted curve in the direction sought with a large enough effect; inconclusive = small, poorly fitted or top-dose-only effect, or another doubt; inactive = no such curve, though single readings can be large; an effect the other way counts as inactive or inconclusive.

O=C(CSc1ccc(-c2cccnc2)nn1)Nc1ccccc1	KB-V1 MDR tox inconclusive
NC(=O)CSC1=N/C(=C\c2ccco2)C(=O)N1c1ccc(OC(F)F)cc1	DT40 TDP1 CPT inconclusive, DT40 TDP1 no CPT 13µM
Cc1cccc(CNC(=O)C2CCN(S(=O)(=O)c3cccc4nonc34)CC2)c1	none (no result: HT1080-NT tox, HT1080 IDH1KD tx)
Cc1ccc(-c2[nH]c3ccccc3c2C(C[N+](=O)[O-])c2ccco2)cc1 (configuration not stated)	HT1080-NT tox 16µM, DT40 TDP1 CPT inconclusive, HT1080 IDH1KD tx inconclusive, KB-V1 MDR tox 21µM, DT40 TDP1 no CPT inconclusive
Cc1nnc(C)c2c(C)n(-c3ccccc3N)c(C)c12	DT40 TDP1 CPT 20.6µM, DT40 TDP1 no CPT inconclusive
CC1(c2nnnn2Cc2ccccc2)CCC(=O)N1CCc1ccc(O)cc1 (configuration not stated)	none
Cc1noc(C)c1NC(=O)Nc1ccc2c(c1)C(=O)N([C@H](C)CO)C[C@H](C)[C@@H](CN(C)S(=O)(=O)c1c(C)noc1C)O2	none
O=C(CSc1ccc(-c2cccnc2)nn1)Nc1ccc(F)c(F)c1	HT1080-NT tox inconclusive, DT40 TDP1 CPT inconclusive, KB-V1 MDR tox 9.2µM, DT40 TDP1 no CPT inconclusive
CCc1cc(C(=O)c2ccccc2)c(N)s1	DT40 TDP1 CPT 26µM, DT40 TDP1 no CPT inconclusive
CCOc1ccc(NC(=O)c2cc([N+](=O)[O-])ccc2N2CCOCC2)cc1	HT1080-NT tox inconclusive, DT40 TDP1 CPT inconclusive, HT1080 IDH1KD tx inconclusive, KB-V1 MDR tox 23µM, DT40 TDP1 no CPT inconclusive
CC1=N/C(=C\c2ccc([N+](=O)[O-])cc2)C(=O)N1c1cc(Cl)ccc1C	DT40 TDP1 CPT 10µM, DT40 TDP1 no CPT 9.2µM
COC(=O)c1ccc(C(=O)NC2CCCc3c2cnn3-c2ccccc2F)nc1 (configuration not stated)	KB-3-1 tox inconclusive, HT1080-NT tox inconclusive, DT40 TDP1 CPT 5.2µM, HT1080 IDH1KD tx inconclusive, KB-V1 MDR tox 4.1µM, DT40 TDP1 no CPT 2.9µM
O=c1cc(NCCO)c2ccccc2o1	none
O=C(Nc1ccc2nc(SCC(=O)N3CCCC3)sc2c1)c1ccccc1F	DT40 TDP1 CPT 16µM, DT40 TDP1 no CPT 16µM (no result: KB-3-1 tox, HT1080-NT tox, HT1080 IDH1KD tx, KB-V1 MDR tox)
COc1ccc(OC)c(C(=O)c2ccc(C(=O)c3cc(OC)ccc3OC)cc2)c1	DT40 TDP1 CPT inconclusive, DT40 TDP1 no CPT inconclusive
CCc1ccc(CN(Cc2cn[nH]c2-c2ccc(OC)cc2)C(=O)Nc2cc(Cl)ccc2OC)cc1	KB-3-1 tox inconclusive, DT40 TDP1 CPT 16µM, KB-V1 MDR tox inconclusive, DT40 TDP1 no CPT 23µM (no result: HT1080-NT tox, HT1080 IDH1KD tx)
CN(c1ccc(OCC(=O)OCC(=O)Nc2ccc(OC(F)F)cc2)cc1)S(=O)(=O)c1cccs1	none
CCc1ccc(-n2nc(C)c3c(C(=O)Nc4ccc(Cl)cc4)cc(C)nc32)cc1	DT40 TDP1 CPT inconclusive, DT40 TDP1 no CPT 13µM (no result: HT1080-NT tox, HT1080 IDH1KD tx)
CC(C)Oc1ccc(C(CC(=O)O)Cc2ccccc2)cc1 (configuration not stated)	KB-V1 MDR tox inconclusive
CCN(CC)CCn1c2ccccc2c2nc3ccccc3nc21	KB-3-1 tox inconclusive, DT40 TDP1 CPT inconclusive, KB-V1 MDR tox inconclusive, DT40 TDP1 no CPT 23µM
COc1ccc(C(=O)Nc2c(-c3ccccc3)nc3ccccn23)c(OC)c1	DT40 TDP1 CPT inconclusive, DT40 TDP1 no CPT inconclusive
CC1(c2nnc(-c3ccccc3)o2)CC(c2ccc(Cl)cc2)=NO1 (configuration not stated)	none
CCc1ccccc1N(CC)C(=O)CCc1nc(-c2ccc(C)cc2)no1	KB-3-1 tox inconclusive, DT40 TDP1 CPT 23µM, DT40 TDP1 no CPT 23µM
C#CCNC(=O)C[C@@H]1C[C@@]2(C(=O)OC)CCCCC=C2N(Cc2cccc3ccccc23)C1=O	DT40 TDP1 CPT inconclusive, HT1080 IDH1KD tx inconclusive, DT40 TDP1 no CPT inconclusive
O=S1(=O)CC(N2CCC(Cc3ccccc3)CC2)CN1C1CCCCC1 (configuration not stated)	DT40 TDP1 CPT inconclusive, KB-V1 MDR tox inconclusive, DT40 TDP1 no CPT inconclusive
